Reference: PubChem BioAssay (NCATS)
Results filed as inconclusive are left out. Active and inactive are the calls of the source. Calls follow the shape of the dose curve; as a rule, active = well fitted curve in the direction sought with a large enough effect; inconclusive = small, poorly fitted or top-dose-only effect, or another doubt; inactive = no such curve, though single readings can be large; an effect the other way counts as inactive or inconclusive.

Tests used:
[1] = OV-KATE Cancer Cell Toxicity qHTS against the NCATS CANVASS Library (AID 1347345); also: % is scaled to controls: 0 for no effect and ±100 for the full control effect
Method in brief: (§1)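 Step one: seed 1000 cells per well. Step two: incubate 4 h. Step three: add test compounds in 11 concentrations. Step four: culture 72 h, then add CellTiter-Glo and record luminescence after 15min.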

[2] = HPAF-II Cancer Cell Toxicity qHTS against the NCATS CANVASS Library (AID 1347346); also: nearly all actives have a fitted effect of over 55% in size; also: potency is read from the fitted curve at half-maximal effect
Method in brief: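 Using 1000 HPAF-II cells per well, we titrated compounds over 11 concentrations for 72 h at 37 degrees C/5% CO2, with bortezomib as control. Cell survival was quantified by CellTiter-Glo luminescence.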

[3] = U-118MG Cancer Cell Toxicity qHTS against the NCATS CANVASS Library (AID 1347351)
Method in brief: as §1

[4] = HEK293 18hr Apoptosis Induction qHTS against the NCATS CANVASS Library (AID 1347357); also: 0% is about no effect
Method in brief: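 Cells seeded at 500/well in DMEM + 10% FBS. Compounds pinned, 11 concentrations. 18 h, 37 degrees C/5% CO2. Caspase-Glo 3/7 added, 15 min RT dark, luminescence read.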

[5] = HPAF-II 12hr Apoptosis Induction qHTS against the NCATS CANVASS Library (AID 1347358); also: 0% is about no effect
Method in brief: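 Twelve-hour compound exposure of HPAF-II cells in DMEM with 10% FBS, then luminescent Caspase-Glo 3/7 detection after 15 min at room temperature; doxorubicin control.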

[6] = HEK293 24hr Apoptosis Induction qHTS against the NCATS CANVASS Library (AID 1347359); also: 0% is about no effect
Method in brief: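 Caspase-3/7 activation measured as luminescence from the DEVD-based Caspase-Glo reagent, 15 min at room temperature, following 24-hour compound treatment of HEK293 cells.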

[7] = HEK293 12hr Apoptosis Induction qHTS against the NCATS CANVASS Library (AID 1347361); also: 0% is about no effect
Method in brief: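 Cells are seeded, dosed with an 11-point compound series and incubated 12 hours. Caspase-3/7 activity is detected by luminescent DEVD-substrate reagent after 15 minutes at room temperature.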

[8] = molecular target: Luciferin 4-monooxygenase (Photinus pyralis) (UniProt P08659); assay: Firefly luciferase counterscreen qHTS: Assay Interference Panel against the NCATS CANVASS Library (AID 1347363); also: series mostly up to about 57 µM; 0% is about no effect
Sequence of Luciferin 4-monooxygenase (Photinus pyralis) (P08659 whole entry, looked up): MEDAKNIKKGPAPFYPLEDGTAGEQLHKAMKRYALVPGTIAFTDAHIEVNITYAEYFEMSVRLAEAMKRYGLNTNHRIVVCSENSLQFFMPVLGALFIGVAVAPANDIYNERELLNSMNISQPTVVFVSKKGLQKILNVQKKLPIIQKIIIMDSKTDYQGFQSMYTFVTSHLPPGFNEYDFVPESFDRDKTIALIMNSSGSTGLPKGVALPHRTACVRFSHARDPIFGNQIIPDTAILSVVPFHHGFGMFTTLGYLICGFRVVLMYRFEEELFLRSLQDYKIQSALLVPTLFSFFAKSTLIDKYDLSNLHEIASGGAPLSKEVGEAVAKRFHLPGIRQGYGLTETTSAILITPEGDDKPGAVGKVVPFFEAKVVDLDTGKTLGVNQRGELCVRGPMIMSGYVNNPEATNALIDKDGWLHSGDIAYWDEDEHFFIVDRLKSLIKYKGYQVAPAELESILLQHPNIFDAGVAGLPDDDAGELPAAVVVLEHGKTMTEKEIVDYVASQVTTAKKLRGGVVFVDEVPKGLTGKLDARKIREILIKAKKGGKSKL
Method in brief: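 Luminescence inhibition readout: compounds (11-point qHTS) sat 15 min at room temperature with substrate mix (0.013 mM luciferin and ATP), then firefly luciferase was added and signal read 5 min later.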

[9] = MCF7 Cancer Cell Toxicity qHTS against the NCATS CANVASS Library (AID 1347369); also: potency is read from the fitted curve at half-maximal effect
Method in brief: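 Cells seeded at 500/well, then compound pinned. Plates incubated 72 hr at 37C, 5% CO2. CellTiterGlo added; luminescence read.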

[10] = J3T Cancer Cell Toxicity qHTS against the NCATS CANVASS Library (AID 1347371);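 as to activity change, negative = cytotoxicity: J3T is a canine glioma cancer cell line seeded at 500 cells per well; series mostly up to about 46 µM; % is scaled to controls: 0 for no effect and ±100 for the full control effect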
Method in brief: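 ATP-based cytotoxicity in canine J3T cells: 72 hr exposure at 37C, 11-point titration, CellTiterGlo luminescent detection.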

[11] = molecular target: Nuclear receptor subfamily 1 group I member 3 (Homo sapiens) (UniProt Q14994); assay: qHTS for Constitutive Androstane Receptor (CAR) Antagonist screened against the NCATS CANVASS Library (AID 1347372);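 also: cells stimulated with 50 nM CITCO agonist so inhibition reflects antagonism; series mostly up to about 46 µM; % is scaled to controls: 0 for no effect and ±100 for the full control effect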
Sequence of Nuclear receptor subfamily 1 group I member 3 (Homo sapiens) (Q14994 whole entry, looked up): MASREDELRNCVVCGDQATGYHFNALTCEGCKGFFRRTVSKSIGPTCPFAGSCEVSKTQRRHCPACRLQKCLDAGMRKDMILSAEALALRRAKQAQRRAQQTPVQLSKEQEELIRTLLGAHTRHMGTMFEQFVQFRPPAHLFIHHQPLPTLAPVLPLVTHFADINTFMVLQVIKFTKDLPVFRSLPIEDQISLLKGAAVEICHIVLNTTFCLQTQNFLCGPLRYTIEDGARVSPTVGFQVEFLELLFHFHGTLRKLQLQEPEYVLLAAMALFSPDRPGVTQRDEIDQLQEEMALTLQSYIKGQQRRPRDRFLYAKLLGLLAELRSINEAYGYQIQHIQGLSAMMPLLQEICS
Method in brief: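 Antagonist mode: compound added alongside 50 nM CITCO to HepG2-hCAR-CYP2B6 reporter cells, 24hr at 37C. Viability by CellTiter-Fluor fluorescence, then CAR-driven luciferase by ONE-Glo luminescence.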

[12] = molecular target: Nuclear receptor subfamily 1 group I member 3 (Homo sapiens) (UniProt Q14994); assay: qHTS for Constitutive Androstane Receptor (CAR) Agonist screened against the NCATS CANVASS Library (AID 1347373);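 also: every well also contained 1.5 µM PK11195 alongside the test compound; 0% is about no effect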
Method in brief: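 In an 11-point concentration series, compounds were incubated 24hr with HepG2 cells carrying hCAR and a CYP2B6-2.2kb reporter, with PK11195 at 1.5uM final. A CellTiter-Fluor viability read preceded the ONE-Glo luminescence read.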

[13] = qHTS for Hypoxia signaling pathway (HIF-1) agonists against the NCATS CANVASS Library (AID 1347375); also: 0% is about no effect
Method in brief: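 An HRE-beta-lactamase ME-180 line is exposed for 17 h to an 11-point compound series, then read by CCF4-AM FRET. Cytotoxicity is measured in parallel in the same wells with CellTiter-Glo, and autofluorescence is checked separately.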

[14] = 10-beta competent E. coli microbial cell viability qHTS against the NCATS CANVASS Library (AID 1347376); also: series mostly up to about 46 µM; 0% is about no effect
Method in brief: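 Overnight 37C exposure of 10-beta E. coli (0.2 OD) to an 11-point concentration series; ATP-based luminescence after 20 min room-temperature reagent incubation; daunomycin as control.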

[15] = qHTS for H2AX Agonists against the NCATS CANVASS Library (AID 1347378);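 also: phospho-H2AX S139 level in CHO-K1 lysates by TR-FRET emission ratio; 0% is about no effect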
Method in brief: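 CHO-K1, 1000 cells/well, o/n 37C; cpd several conc, 3 hr 37C, 0.76% DMSO; lyse 30 min RT; cryptate anti-pH2AX(S139) + d2 anti-H2AX, 24 hr RT; HTRF 665/620.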

[16] = Inflammasome Signaling qHTS Counterscreen: IL-1-beta AlphaLISA counterscreen against the NCATS CANVASS Library (AID 1347381);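 also: cell-free check with purified IL-1β in medium and no THP-1 cells; series mostly up to about 57 µM; 0% is about no effect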
Method in brief: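 Here, no cellular stimulation occurs; compounds in an 11-point series meet 4 pg purified IL-1-beta directly. Bead-based AlphaLISA detection follows (1 h acceptor/antibody, then 30 min donor, dark, room temperature), with excitation at 680 nm.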

[17] = Cytotoxicity qHTS for assessment of Hepg2 cells membrane integrity screened against the NCATS CANVASS Library (AID 1347387)
Method in brief: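 Membrane damage in HepG2 monolayers was estimated from released LDH, measured with CytoTox-ONE (ex 560/em 590 nm), after 5 hr treatment across 0.59 nM - 46 uM final.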

[18] = qHTS for inhibitors of Wild type Zika virus screened against the NCATS CANVASS Library (AID 1347396);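 also: ATP luminescence of surviving cells so rescue from viral cell killing; series mostly up to about 46 µM; % is scaled to controls: 0 for no effect and ±100 for the full control effect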
Method in brief: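 Using ATP-based luminescence (CellTiter Glo), this screen scores rescue of Vero 766 cells from wild-type Zika killing at 72 h post-infection. Compounds are tested in a concentration series.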

[19] = KB-3-1 Cancer Cell Toxicity qHTS against the NCATS CANVASS Library (AID 1347366); also: nearly all actives have a fitted effect of over 75% in size
Method in brief: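 Luminescence from CellTiter-Glo (10 min, room temperature) measured KB-3-1 viability after 72 hr compound exposure at 37C. Cells were seeded at 500/well and tested in an 11-point series.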

[20] = Viability qHTS for inhibitors of the SERCaMP assay screened against the NCATS CANVASS Library (AID 1347400); also: series mostly up to about 92 µM; % is scaled to controls: 0 for no effect and ±100 for the full control effect; nearly all actives have a fitted effect of over 70% in size
Method in brief: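 Measures loss of viability in SERCaMP reporter SH-SY5Y cells treated for 48 h with compounds; luminescent ATP detection by CellTiter-Glo.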

CN1CCc2cc3c(c4c2[C@H]1[C@@H](O)c1ccccc1-4)OCO3
active: Potency [2] 13.3 µM | Potency [9] 26.2 µM
inactive: Potency [1] | Potency [3] | Potency [4] | Potency [5] | Potency [6] | Potency [7] | Potency [8] | Potency [10] | Potency [11] | outcome [12] | Potency [13] | outcome [14] | Potency [15] | outcome [16] | outcome [17] | Potency [18]

COc1ccc([C@@H]2c3cc(OC)c(OC)cc3C(=O)[C@H](C)C2C)cc1OC (stereo partly drawn)
inactive: activity change, negative = cytotoxicity [1] -0.626% [at 7.64 µM] | activity change, negative = cytotoxicity [2] 3.84% [at 7.64 µM] | activity change, negative = cytotoxicity [3] 3.5% [at 7.64 µM] | caspase activation [4] 3.8% [at 9.19 µM] | caspase activation [5] 2.3% [at 9.19 µM] | activation [6] 3.39% [at 9.19 µM] | caspase activation [7] 2.92% [at 9.19 µM] | activity change, negative = inhibition [8] 4.08% [at 11.5 µM] | activity change, negative = cytotoxicity [19] 8.45% [at 9.19 µM] | activity change, negative = cytotoxicity [9] -14.7% [at 9.17 µM] | outcome [10] inactive [at 9.19 µM] | activity change, negative = inhibition [11] -2.16% [at 9.19 µM] | activation [12] 1.07% [at 9.19 µM] | activation [13] -1.07% [at 7.64 µM] | activation [15] -1.51% [at 15.3 µM] | activity change, negative = inhibition [16] -8.6% [at 11.5 µM] | cytotoxicity (LDH release) [17] 0.689 [at 9.19 µM] | activity change, negative = antiviral [18] 5.82% [at 9.14 µM] | activity change, negative = cytotoxicity [20] 9.45% [at 18.4 µM]

CO[C@@H]1[C@H](O)[C@@H](C)O[C@@H](OC[C@@H]2C(C)OC(=O)/C=C/[C@H](C)C(O[C@@H]3O[C@H](C)CC4(OC(=O)O[C@@H]4C)C3O)[C@@H](C)CC(C)C(=O)CC[C@H]3OC23)[C@@H]1OC (stereo partly drawn)
inactive: Potency [1] | Potency [2] | Potency [3] | Potency [4] | Potency [5] | Potency [6] | Potency [7] | Potency [8] | Potency [19] | Potency [9] | Potency [10] | Potency [11] | outcome [12] | Potency [13] | outcome [14] | Potency [15] | outcome [16] | outcome [17] | Potency [18] | Potency [20]

C[C@@H]1O[C@@H](Oc2c(-c3ccc(O)cc3)oc3cc(O)cc(O)c3c2=O)[C@H](O)[C@H](O)[C@H]1O
inactive: Potency [2] | Potency [3] | Potency [4] | Potency [5] | Potency [6] | Potency [7] | Potency [8] | Potency [19] | Potency [9] | Potency [10] | Potency [11] | outcome [12] | outcome [14] | Potency [15] | outcome [16] | outcome [17] | Potency [18] | Potency [20]

C=CC(C)(C)C(=O)[C@@H](C)[C@@H]1CC[C@](C)(C=C)O1
inactive: Potency [1] | Potency [2] | Potency [3] | Potency [4] | Potency [5] | Potency [6] | Potency [7] | Potency [8] | Potency [19] | Potency [9] | Potency [10] | Potency [11] | outcome [12] | Potency [13] | outcome [14] | Potency [15] | outcome [16] | outcome [17] | Potency [18] | Potency [20]

O=C1CC(c2cc(O)cc(O)c2)Oc2cc(O)ccc21 (stereo not drawn)
inactive: Potency [1] | Potency [2] | Potency [3] | Potency [4] | Potency [5] | Potency [6] | Potency [7] | Potency [8] | Potency [19] | Potency [9] | Potency [10] | Potency [11] | outcome [12] | Potency [13] | outcome [14] | outcome [16] | outcome [17] | Potency [18]
